The target in test [1] is Cell division control protein 42 homolog (Homo sapiens) (UniProt P60953). The experiment in a line: activated mutant Cdc42 GTP-binding inhibitors, dose response, biochemical, multiplex bead flow cytometry, Bodipy-FL-GTP (AID 1333;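 active means fitted half-maximal concentration within the tested dose range, moderate curve steepness, a statistically real signal drop, and little compound fluorescence or tag-binding interference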).
For test [2] the target is unchanged. The experiment in a line: wildtype Cdc42 GTP-binding inhibitors, dose response, biochemical, multiplex bead flow cytometry, Bodipy-FL-GTP (AID 1334). Particulars: bead-based flow cytometry, Bodipy-FL-GTP binding to GST-Cdc42; at 100 µM (top of the series) unless noted. In general terms: In flow cytometry, cells or beads pass a laser one at a time.
Test [3] concerns the target GTPase HRas (Homo sapiens) (UniProt P01112). The experiment in a line: inhibitors of GTP binding to wildtype Ras, dose response, biochemical, multiplex bead flow cytometry (AID 1335;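 active means fitted half-maximal concentration within 10 nM to 100 µM, steepness 0.5 to 2, significant signal drop, low assay interference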). Particulars: bead-based flow cytometry, Bodipy-GTP binding to GST-Ras; at 100 µM (top of the series) unless noted.
Test [4] relates to Ras-related protein Rab-7a (dog), GTP binding. The experiment in a line: Rab7 GTP binding inhibitors, potency, dose response, biochemical, wildtype, multiplex bead flow cytometry (AID 1336; call rule not given here).
Test [5] deals with Ras-related C3 botulinum toxin substrate 1 (Homo sapiens) (UniProt P63000). The test can be described thus: wildtype Rac1 GTP binding inhibitors, dose response, biochemical, multiplex bead flow cytometry (AID 1340;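 active means dose curve with midpoint inside tested range, moderate steepness, plateau gap beyond fit error, low compound glow and bead-link interference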). Particulars: GST-Rac1 beads, Bodipy-FL-GTP binding; at 100 µM (top of the series) unless noted.
The target in test [6] is GTPase HRas (Homo sapiens) (UniProt P01112). The experiment in a line: activated Ras mutant GTP binding inhibitors, dose response, biochemical, multiplex bead flow cytometry (AID 1341;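 active means dose-response curve with midpoint inside the tested range, moderate steepness, significant amplitude and little compound fluorescence or bead-attachment interference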;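 further: GST-tagged constitutively activated Ras mutant immobilized on beads and multiplexed with other GTPases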).
Chain of GTPase HRas (Homo sapiens) (P01112 whole entry, looked up): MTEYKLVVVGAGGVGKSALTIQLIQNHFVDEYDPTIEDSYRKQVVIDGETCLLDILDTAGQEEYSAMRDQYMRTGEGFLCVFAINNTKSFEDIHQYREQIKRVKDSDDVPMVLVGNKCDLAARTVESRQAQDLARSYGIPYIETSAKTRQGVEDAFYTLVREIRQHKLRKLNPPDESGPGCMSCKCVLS

For part of these data: Entries with a potency or affinity are not part of this list. The source made the active and inactive calls.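 How the source made its calls, unless noted: active means fitted half-maximal concentration within the tested range, moderate curve steepness, significant signal drop, and little compound fluorescence or bead-linkage interference; inactive means the rest.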

Chain of Cell division control protein 42 homolog (Homo sapiens) (P60953 whole entry, looked up): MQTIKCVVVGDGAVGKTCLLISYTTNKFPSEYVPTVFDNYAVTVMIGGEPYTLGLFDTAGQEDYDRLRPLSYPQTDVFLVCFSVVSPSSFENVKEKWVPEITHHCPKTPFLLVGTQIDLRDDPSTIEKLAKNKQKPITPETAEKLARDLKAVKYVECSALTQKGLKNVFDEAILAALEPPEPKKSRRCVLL

Consider `Cc1ccccc1-c1nnc(NC(=O)c2ccc(N3C(=O)CCC3=O)cc2)s1`, for which the compound was called inactive in test [1], in test [4] and in test [6]. For the same compound, the fluorescence, percent of control (lower = inhibition) in test [2] turned out to be 48.6%. The same compound returned a GTP binding, percent of control in test [3] of 65.8%. This compound also showed a GTP binding signal, raw median fluorescence (lower = inhibition) (MCF (arbitrary fluorescence units)) in test [5] of 236.
Consider `O=C(O)CSc1nc2ccccc2n1CCOc1ccccc1F`, for which the call in test [1], in test [4] and in test [6] was inactive. Moreover, the fluorescence, percent of control (lower = inhibition) in test [2] came to 58.4%. The GTP binding, percent of control in test [3] came to 90.3%. This compound had a GTP binding signal, raw median fluorescence (lower = inhibition) (MCF (arbitrary fluorescence units)) in test [5] of 37.2.
Consider `O=C(O)c1ccc(CNCc2cccc(Br)c2)s1`, for which the result in test [1], in test [4] and in test [6] was inactive. In addition, the fluorescence, percent of control (lower = inhibition) in test [2] amounted to 62.4%. In test [3], this compound came in with a GTP binding, percent of control of 89.5%. Moreover, the GTP binding signal, raw median fluorescence (lower = inhibition) (MCF (arbitrary fluorescence units)) in test [5] is 33.7.
Turning to `Clc1ccccc1-c1ccc(/C=N/Nc2nncc(-c3ccccc3)n2)o1`, the compound was called inactive in test [1], in test [4] and in test [6]. Further, the fluorescence, percent of control (lower = inhibition) in test [2] was found to be 39%. In addition, in test [3], the GTP binding, percent of control stood at 89.5%. Also, the GTP binding signal, raw median fluorescence (lower = inhibition) (MCF (arbitrary fluorescence units)) in test [5] is 220.
For `O=C(O)CC/C(=C\c1ccc(N2CCOCC2)c([N+](=O)[O-])c1)c1nc2ccccc2s1`, the outcome in test [1], in test [4] and in test [6] was inactive. For the same compound, the fluorescence, percent of control (lower = inhibition) in test [2] came to 28.1%. Further, the GTP binding, percent of control in test [3] was determined as 71.9%. The compound also returned a GTP binding signal, raw median fluorescence (lower = inhibition) (MCF (arbitrary fluorescence units)) in test [5] of 212.
Take `CCCCN1C(=O)/C(=C/C=C2\N(C)c3ccccc3C2(C)C)SC1=S`: the call in test [1], in test [4] and in test [6] was inactive. Further, the fluorescence, percent of control (lower = inhibition) in test [2] amounted to 128%. This compound also yielded a GTP binding, percent of control in test [3] of 134%. The compound also registered a GTP binding signal, raw median fluorescence (lower = inhibition) (MCF (arbitrary fluorescence units)) in test [5] of 235.
As to `O=C(O)Cn1c(SCCOc2ccccc2Cl)nc2ccccc21`, the compound was classed as inactive in test [1], in test [4] and in test [6]. Besides, in test [2], the fluorescence, percent of control (lower = inhibition) amounted to 60.2%. In addition, the GTP binding, percent of control in test [3] worked out at 86.5%. Besides, in test [5], the GTP binding signal, raw median fluorescence (lower = inhibition) (MCF (arbitrary fluorescence units)) is 30.5.
For `O=C(Cn1nc2ccccc2n1)N/N=C/c1cc([N+](=O)[O-])ccc1O`, the call in test [1], in test [4] and in test [6] was inactive. Besides, in test [2], the fluorescence, percent of control (lower = inhibition) was 23.8%. The compound also yielded a GTP binding, percent of control in test [3] of 54.9%. Besides, the GTP binding signal, raw median fluorescence (lower = inhibition) (MCF (arbitrary fluorescence units)) in test [5] stood at 109.
In the case of `C=CCn1c(COc2ccc(F)cc2)nnc1SCC(=O)c1c[nH]c2c(CC)cccc12`, the outcome in test [1], in test [4] and in test [6] was inactive. Moreover, the fluorescence, percent of control (lower = inhibition) in test [2] was found to be 50.5%. The GTP binding, percent of control in test [3] is 60.7%. In test [5], this compound displayed a GTP binding signal, raw median fluorescence (lower = inhibition) (MCF (arbitrary fluorescence units)) of 190.
For the compound `O=C(O)c1cccnc1Oc1ccc2c(c1)OCO2`, the compound was classed as inactive in test [1], in test [4] and in test [6]. Moreover, the fluorescence, percent of control (lower = inhibition) in test [2] came to 76.8%. In test [3], this compound showed a GTP binding, percent of control of 92%. In test [5], the GTP binding signal, raw median fluorescence (lower = inhibition) (MCF (arbitrary fluorescence units)) worked out at 55.2.
With `Cc1ccc(Sc2ncccc2C(=O)O)c(C)c1`, the compound was called inactive in test [1], in test [4] and in test [6]. Moreover, the fluorescence, percent of control (lower = inhibition) in test [2] amounted to 78%. Moreover, the GTP binding, percent of control in test [3] stood at 78.1%. The same compound had a GTP binding signal, raw median fluorescence (lower = inhibition) (MCF (arbitrary fluorescence units)) in test [5] of 309.
`Cc1nc2c(ccc3nc(NC(=O)c4ccc(S(=O)(=O)N(C)C)cc4)sc32)s1`: the compound was called inactive in test [1], in test [4] and in test [6]. Besides, the fluorescence, percent of control (lower = inhibition) in test [2] turned out to be 79.8%. The GTP binding, percent of control in test [3] came out at 151%. Moreover, the GTP binding signal, raw median fluorescence (lower = inhibition) (MCF (arbitrary fluorescence units)) in test [5] was found to be 159.
On to `COc1ccccc1NS(=O)(=O)c1cc([N+](=O)[O-])ccc1N/N=C/c1sc(N2CCOCC2)nc1-c1ccccc1`, for which the result in test [1], in test [4] and in test [6] was inactive. Moreover, in test [2], the fluorescence, percent of control (lower = inhibition) was determined as 73.1%. The GTP binding, percent of control in test [3] was determined as 81%. The same compound showed a GTP binding signal, raw median fluorescence (lower = inhibition) (MCF (arbitrary fluorescence units)) in test [5] of 230.
`CC1=C(C)CC(C(=O)c2cc(C)ccc2C)C(C(=O)O)C1` (stereo not given): the result in test [1], in test [4] and in test [6] was inactive. Further, in test [2], the fluorescence, percent of control (lower = inhibition) was found to be 57.3%. In addition, the GTP binding, percent of control in test [3] turned out to be 88.3%. Also, the GTP binding signal, raw median fluorescence (lower = inhibition) (MCF (arbitrary fluorescence units)) in test [5] stood at 31.
Turning to `COc1cc(/C=N/NC(=O)CSc2n[nH]c(=O)[nH]c2=O)cc(OC)c1O`, the compound was called inactive in test [1], in test [4] and in test [6]. Further, the fluorescence, percent of control (lower = inhibition) in test [2] is 36%. Besides, the GTP binding, percent of control in test [3] worked out at 78.9%. Besides, in test [5], the GTP binding signal, raw median fluorescence (lower = inhibition) (MCF (arbitrary fluorescence units)) is 178.

Values taken from PubChem BioAssay.
